# G9a block = blocks human histone lysine methyltransferase G9a; 8.8% of 350,000 active; Potency, µM (titrated, usually from 102 µM), without a hit: at the highest dose activity, negative = inhibition, actives largely listed as inhibitors; Q96KQ7; G9a H3K9 monomethylation, AlphaScreen, 2 h; note: % is set by controls: 0 for no effect and ±100 for the full control effect; nearly all actives have a fitted effect of over 75% in size
# Target sequence (Q96KQ7 913-1193 limits assumed): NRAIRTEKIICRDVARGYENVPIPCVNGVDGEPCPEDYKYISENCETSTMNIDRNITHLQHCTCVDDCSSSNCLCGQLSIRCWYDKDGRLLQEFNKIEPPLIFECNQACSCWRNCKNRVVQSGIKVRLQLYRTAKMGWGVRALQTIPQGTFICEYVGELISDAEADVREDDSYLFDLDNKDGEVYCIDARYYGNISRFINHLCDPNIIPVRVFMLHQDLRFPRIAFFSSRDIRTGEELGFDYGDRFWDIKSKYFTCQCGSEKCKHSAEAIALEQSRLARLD
#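 AlphaScreen detection with an anti-monomethyl H3K9 antibody quantified product after a 2 h room-temperature reaction containing 500 nM biotinylated H3K9 peptide, 20 µM SAM and 20 nM enzyme, which had been preincubated 15 min with compound.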
# 12-LOX inh = inhibitors of human 12S-lipoxygenase ALOX12; 1.1% of 580,000 active; AID 1671190; Potency, µM (highest dose often 108 µM), for the others: at the highest dose activity change, negative = inhibition, hits mostly inhibitors; purified 12hLO, xylenol orange hydroperoxide absorbance; P18054; note: % is set by controls: 0 for no effect and ±100 for the full control effect
#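 Purified human 12hLO (150 nM final) in 25 mM Hepes, 0.01% Triton X-100, pH 7.0 was preincubated 15 min at room temperature with compound. Then 40 uM arachidonic acid was added, 30 min. Hydroperoxide was read by Fe-XO absorbance ratio 573/405 nm.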
# VDR inh = vitamin D3 receptor (human) inhibition; 0.93% of 400,000 active; Potency, µM, without a hit: max response, negative = inhibition, actives largely listed as inhibitors; P11473; VDR-SRC2-3 peptide fluorescence polarization, 2 h; note: % is set by controls: 0 for no effect and ±100 for the full control effect
#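 The screen uses fluorescence polarization to detect compounds that interfere with recruitment of the SRC2-3 coactivator peptide to VDR; plates are read after 2 h at room temperature.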
# GRP78 ERSR act = ER stress response induction in glioma | U87-MG GRP78 promoter luciferase reporter, 16 h | Potency, µM, without a hit: at the top dose activation, hits mostly activators | 0.02% of 420,000 active | AID 602332; note: series mostly up to about 76 µM; % of control where 0% means no effect; nearly all actives have a fitted effect of over 35% in size
#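 Stably transfected U87-MG human glioma cells carrying a GRP78-based luminescent sensor were seeded at 1000 cells/well, pin-dosed with compounds and incubated 16 h. Luciferase reagent was then added, and end-point luminescence was read after 10 min at room temperature.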
# Sfp inh = inhibitors of Bacillus subtilis Sfp phosphopantetheinyl transferase; Q9F4F7; Biochemical Sfp PPTase activity, qHTS; Potency, µM, for inactives: largest response in the series, negative = inhibition, hits mostly inhibitors; 3.5% of 310,000 active;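 note: the enzyme is Sfp with the accession as filed and its product quenches rhodamine fluorescence; 0% = enzyme reaction without inhibitor and -100% = no enzyme wells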
#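 Step 1, compound plus 15 nM Sfp-PPTase, 15 min, room temperature. Step 2, add rhodamine-CoA (5 uM) and BHQ-2-YbbR (12.5 uM). Step 3, read 525/598 nm fluorescence at 0 and 30 min.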
# * hit, by the source's call; ? = inconclusive; . = no result shown; ! = not confirmed by another sample; [ ] = another dose, or the depositor's remark. The entries come from a sample that favours hits as a whole. Calls come from the whole dose curve; as a rule, active = well fitted curve in the direction sought with a large enough effect; inconclusive = small, poorly fitted or top-dose-only effect, or another doubt; inactive = no such curve, though single readings can be large; an effect the other way counts as inactive or inconclusive. Potency is the fitted concentration of half-maximal effect.
SMILES,G9a block,12-LOX inh,VDR inh,GRP78 ERSR act,Sfp inh
COc1cccc(N2CCN(c3nc(C(=O)NCc4ccccc4F)cs3)CC2)c1,.,36%,.,.,.
Cc1c(C(=O)N2CCN(S(=O)(=O)c3ccc(F)cc3)CC2)oc2ccccc12,50µM*,-11%,-7%,-3%,.
O=C1/C(=C/c2ccco2)SC(=S)N1c1cccnc1,.,40µM*,-18%,-1%,32µM*
Cc1ccc(C(=O)N2CCC(c3nn(-c4ccc(Cl)cc4)c(=O)[nH]3)CC2)cc1,.,25µM*,.,.,.
Cc1c([N+](=O)[O-])c2ccc(O)cc2n1-c1ccccc1,-29%,-15%,3%,-4%,5%
O=C1CC(c2ccco2)Sc2ccccc2N1 (stereo not given),40µM*,.,-9%,-3%,-23%
Nc1nc(=S)c2ncn([C@@H]3O[C@H](CO)[C@@H](O)[C@H]3O)c2[nH]1,1.8µM*,?,-22%,-4%,.
CCOCCCNC(=O)c1ccc2c(=O)n(CCCOCC)c(=S)[nH]c2c1,10µM*,-12%,-1%,1%,10%
CN1CCN(C(=O)c2ccc(CNC(=O)c3cc4cc(F)ccc4[nH]3)cc2)CC1,.,-22%,.,.,.
O=[N+]([O-])c1cc([N+](=O)[O-])c2c(=Nc3ccccc3)n(-c3ccccc3)n(O)c2c1,35µM*,0%,?,20%,?
COc1ccccc1/C=C1\Oc2cc(OC(=O)C(C)(C)C)ccc2C1=O,.,-29%,.,.,.
N#Cc1ccc(CSc2nnc3[nH]c(=O)cc(N)n23)cc1,22µM*,?,-18%,-3%,-8%
O=C(CN1C(=O)CSc2ccc(S(=O)(=O)N3CCCC3)cc21)NCc1ccc(Cl)cc1,4%[59 µM],0%,5%,0%,.
COc1ccc(-c2nonc2NC(=O)Cc2cccc3ccccc23)cc1,.,-29%,.,.,.
O=C(c1cccc(Cl)c1)N1CCN(Cc2ccccc2F)CC1,18µM*,?,14%,0%,-23%
N#CC1=C(N)C(C#N)(C#N)[C@H](c2c(F)cccc2F)[C@H]2CC3(CC=C12)OCCO3,50µM*,-22%,?,-6%,-9%
CCc1cccc(CC)c1NC(=O)CCS(=O)(=O)c1ccc(Br)cc1,-18%[59 µM],-10%,1%,-4%,.
CCOCCCn1c(=S)[nH]c2cc(C(=O)NCCCN(CC)CC)ccc2c1=O,8.9µM*,-23%,10%,-4%,2%
Brc1ccccc1OCCCCn1cnc2ccccc21,2%[12.7 µM],?,-6%,5%,4%
O=C(NCCCN1CCCC1=O)c1ccc(-c2ncc3cnc(-c4ccccc4)cn23)cc1,.,-36%,.,.,.
CCOC(=O)C1CCCN(c2c(C(=O)c3ccccc3)cnc3ccc(OC)cc23)C1 (stereo not given),56µM*,-70%,-24%,-2%,-4%
O=c1[nH]c(N/N=C/c2ccccc2Br)nnc1-c1ccccc1,-7%[59 µM],-20%,-4%,1%,50µM*
CN(CC(=O)NC(=O)NCCC1=CCCCC1)C1CCCCC1,.,-7%,.,.,.
COc1ccc2ccccc2c1CNCCN1CCOCC1,50µM*,?,5%,-5%,-2%
CCCNC(=O)CN1CCN(Cc2nc3ccccc3o2)CC1,.,31%,.,.,.
SMILES,G9a block,12-LOX inh,VDR inh,GRP78 ERSR act,Sfp inh
COc1cc(/C=C2/C(=O)N(c3ccc(C)c(C)c3)N=C2C)cc([N+](=O)[O-])c1O,2%[0.501 µM],?,-10%,6%,-4%
S=c1[nH]nc(Cc2ccc(Cl)cc2)n1-c1ccc2c(c1)OCCO2,.,-27%,-11%,-2%,-18%
Cc1ccc(Nc2nc(NCCO)nc3c2cnn3C)cc1C,.,0%,.,.,.
Cn1c(=O)c2cc(S(=O)(=O)NC(C(=O)Nc3cccc(F)c3)c3ccccc3)ccc2n(C)c1=O (stereo not given),18µM*,10%[57.4 µM],-7%,-4%,9%
S=c1[nH]nc2nnc3ccccc3n12,3.2µM*,?,-12%,-2%,56µM*
CCCn1nc(C(=O)Nc2ccc(SC(F)F)cc2)c2ccccc2c1=O,.,-8%,.,.,.
Cc1nc2nc(N)nn2c(C)c1CCC(=O)NCCC(C)C,.,2%,.,.,.
CCSc1nnc(-c2cccc(S(=O)(=O)N(C)C)c2)n1-c1cc(OC)ccc1OC,?,-9%,8%,-4%,13%
CCCCc1nc2sc3c(SCCN(C)C)ncnc3c2c2c1CCC2,?,114%,?,1%,?
CCCCNC(=O)c1ccccc1NC(=O)Cn1cnc2c1c(=O)n(C)c(=O)n2C,.,21%,.,.,.

# Screens: PubChem, National Center for Advancing Translational Sciences (NCATS)
